The values that follow come from the supplement of paper PMC3414501.

Assay [1] deals with S. cerevisiae SK1 pCDA2-eGFP (USY613), sporulating. As to the kind of experiment: CDA2-GFP sporulation assay sensitivity score (z-score vs DMSO controls); higher = stronger inhibition of sporulation, active = hit call of the paper.
Assay [2] has as its system S. cerevisiae NKY1551 his4x/his4B, sporulating. The assay is described as follows: HIS4 meiotic recombination assay sensitivity score (z-score vs DMSO controls); higher = stronger inhibition of sporulation/recombination, active = hit call of the paper.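 Further: active if sensitivity score above 5.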
Assay [3] has as its system S. cerevisiae AD1-9 (efflux-pump deficient), vegetative growth in YPD. The assay is described as follows: growth sensitivity score (doubling time z-score vs DMSO controls); higher = slower growth, strongly negative scores also mark growth inhibition (complete suppression), active = hit call of the paper. An outline of the steps: (§1)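 Optical density of Saccharomyces cerevisiae cultures in microtiter plates was followed every 15 min for 24 hours after seeding at an OD600 of 0.065. Eight solvent-only wells were run per experiment. Growth sensitivity scores were found by subtracting the solvent-only mean from the compound mean and dividing by the solvent-only standard deviation.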

The subject of assay [4] is S. cerevisiae BY4741 (wild-type), vegetative growth in YPD. The assay is described as above. An outline of the steps:
as §1

Structures are written as SMILES. Structures can show the parent of a compound that is named as a salt.
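Wherever CDA2-GFP sporulation assay sensitivity score (z-score vs DMSO controls) is given: active if sensitivity score above 5.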

As for `CCOC(=O)c1ncn2c1CN(C)C(=O)c1cc(F)ccc1-2` [Flumazenil] (stock concentration (mM, diluted 1:100): 10), in assay [1], the “CDA2-GFP sporulation assay sensitivity score” value was 1.01 (inactive). In addition, the “HIS4 meiotic recombination assay sensitivity score” value in assay [2] was -0.81 (inactive). Besides, the figures for the growth sensitivity score in assay [3] and in assay [4] were -0.24 (inactive) and 1.4 (inactive), respectively.
`COc1ccc(CN2CCN(C(c3ccc(F)cc3)c3ccc(F)cc3)CC2)c(OC)c1OC` [Lomerizine dihydrochloride] (stock concentration (mM, diluted 1:100): 8.7): in assay [1], the “CDA2-GFP sporulation assay sensitivity score” value is 13.1 (active). In addition, the “HIS4 meiotic recombination assay sensitivity score” value in assay [2] is -0.52 (inactive). Further, the growth sensitivity score in assay [4] is 2.29 (active).
With `CC(C)C[C@H](NC(=O)[C@@H](COC(C)(C)C)NC(=O)[C@H](Cc1ccc(O)cc1)NC(=O)[C@H](CO)NC(=O)[C@H](Cc1c[nH]c2ccccc12)NC(=O)[C@H](Cc1cnc[nH]1)NC(=O)[C@@H]1CCC(=O)N1)C(=O)N[C@@H](CCCNC(=N)N)C(=O)N1CCC[C@H]1C(=O)NNC(N)=O` [Goserelin acetate] (stock concentration (mM, diluted 1:100): 9.6), the “CDA2-GFP sporulation assay sensitivity score” value in assay [1] was 0.53 (inactive). In addition, the “HIS4 meiotic recombination assay sensitivity score” value in assay [2] is -1.25 (inactive). The figures for the growth sensitivity score in assay [3] and in assay [4] were 0.11 (inactive) and -0.77 (inactive), respectively.
Consider `COc1ccnc(C[S+]([O-])c2nc3cc(OC(F)F)ccc3[nH]2)c1OC` (stereo not given) [Pantoprazole sodium] (stock concentration (mM, diluted 1:100): 10), for which the “CDA2-GFP sporulation assay sensitivity score” value in assay [1] is 0.75 (inactive). In assay [2], the “HIS4 meiotic recombination assay sensitivity score” value was 0.54 (inactive). Moreover, the growth sensitivity score is -2.1 in assay [3] and -0.44 (inactive) in assay [4].
Consider `O=C(O)c1cc(/N=N/c2ccc(S(=O)(=O)Nc3ccccn3)cc2)ccc1O` [Sulfasalazine] (stock concentration (mM, diluted 1:100): 10), for which, in assay [1], the “CDA2-GFP sporulation assay sensitivity score” value was 2.13 (inactive). In assay [2], the “HIS4 meiotic recombination assay sensitivity score” value was -0.54 (inactive). The growth sensitivity score in assay [3] is -2.95; in assay [4], -2.26.
The corresponding values for `CC(COc1ccccc1Cc1ccccc1)N1CCCCC1` (stereo not given) [Benproperine phosphate] (stock concentration (mM, diluted 1:100): 10) are 0.55 (inactive), 7.79 (active), 3.29 (active) and 6.41 (active).
The corresponding values for `COc1ccc(C(=O)NCc2ccc(OCCN(C)C)cc2)cc1OC` [Itopride hydrochloride] (stock concentration (mM, diluted 1:100): 8.2) are -0.55 (inactive), -1.08 (inactive), -1.3 (inactive) and -0.67 (inactive).
The corresponding values for `CN1CCN2c3ncccc3Cc3ccccc3C2C1` (stereo not given) [Mirtazapine] (stock concentration (mM, diluted 1:100): 10) are 12.7 (inactive), 3.31 (inactive), 2.89 (active) and -0.03 (inactive).
Regarding `C#C[C@]1(O)CC[C@H]2[C@@H]3CCc4cc(OC)ccc4[C@H]3CC[C@@]21C` [Mestranol] (stock concentration (mM, diluted 1:100): 10), the “CDA2-GFP sporulation assay sensitivity score” value in assay [1] was 4.85 (inactive). Also, the “HIS4 meiotic recombination assay sensitivity score” value in assay [2] is -0.79 (inactive). Also, the growth sensitivity score is 3.53 (active) in assay [3] and 0.8 (inactive) in assay [4].
Take `Cc1cccc(Nc2ccncc2S(=O)(=O)NC(=O)NC(C)C)c1` [Torasemide] (stock concentration (mM, diluted 1:100): 9.9): in assay [1], the “CDA2-GFP sporulation assay sensitivity score” value was -0.45 (inactive). The “HIS4 meiotic recombination assay sensitivity score” value in assay [2] was 0.74 (inactive). Besides, the growth sensitivity score is -2.4 in assay [3] and -0.66 (inactive) in assay [4].
The corresponding values for `COc1ccc(CC(C)NCC(O)c2ccc(O)c(NC=O)c2)cc1` (stereo not given) [Formoterol fumarate dihydrate] (stock concentration (mM, diluted 1:100): 7) are 0.41 (inactive), -1.68 (inactive), -0.7 (inactive) and -0.1 (inactive).
The corresponding values for `CCOC(=O)OC(C)OC1=C(C(=O)Nc2ccccn2)N(C)S(=O)(=O)c2ccccc21` (stereo not given) [Ampiroxicam] (stock concentration (mM, diluted 1:100): 10) are 3.3 (inactive), 1.18 (inactive), -0.54 (inactive) and -0.19 (inactive).
On to `COc1cc([C@@H]2c3cc4c(cc3[C@@H](O[C@@H]3O[C@@H]5CO[C@@H](C)O[C@H]5[C@H](O)[C@H]3O)[C@H]3COC(=O)[C@H]23)OCO4)cc(OC)c1O` [Etoposide] (stock concentration (mM, diluted 1:100): 10), for which the “CDA2-GFP sporulation assay sensitivity score” value in assay [1] is 3.42 (inactive). In assay [2], the “HIS4 meiotic recombination assay sensitivity score” value was 0.11 (inactive). Besides, the growth sensitivity score in assay [3] was 59.2 (active); in assay [4], 0.01 (inactive).
As to `CCCN[C@H]1CCc2nc(N)sc2C1` [Pramipexole hydrochloride] (stock concentration (mM, diluted 1:100): 7.1), in assay [1], the “CDA2-GFP sporulation assay sensitivity score” value is -0.08 (inactive). Also, in assay [2], the “HIS4 meiotic recombination assay sensitivity score” value is -0.03 (inactive). Further, the growth sensitivity score in assay [3] is -2.17; in assay [4], -0.39 (inactive).
